{"source": "PubChem BioAssay AID743200", "about": "(The Scripps Research Institute Molecular Screening Center, 2013)", "note": "About 950 (63%) of roughly 1,500 compounds were called active. So high a share suggests a set chosen from earlier hits. These entries were drawn from the full list. Unmarked numbers belong to inactive results. No stated cut-off is given here; in the data, active means inhibition above about 25%; inactive means the rest."}
{"target": "Major prion protein (Homo sapiens) (UniProt P04156)", "experiment": "cell surface PrPC inhibition, TR-FRET confirmation, confirmation, cell-based, TR-FRET (AID 743200)", "details": "cell surface PrPC level, at 13.8 µM, stronger effect = higher value"}
{"smiles": "C=CCNC(=O)CSc1nc2scc(-c3ccco3)c2c(=O)n1CC=C", "inhibition": "31.3% (active)"}
{"smiles": "CC(=O)N1c2ccc(S(=O)(=O)N3CCCC(C(=O)Nc4cccc(F)c4)C3)cc2CC1C", "note": "(stereo not drawn)", "inhibition": "49.1% (active)"}
{"smiles": "COc1cc(-n2c(=S)[nH]c3ccc(C)cc3c2=O)c(Cl)cc1Cl", "inhibition": "46.2% (active)"}
{"smiles": "Cc1ccc(CNC(=O)Nc2nnc([C@H]3C[C@H](O)[C@@H](CO)O3)s2)cc1", "inhibition": "-0.76%"}
{"smiles": "CC(=O)N1CCCc2cc(S(=O)(=O)N3CCCC(C(=O)N4CCN(c5cccc(Cl)c5)CC4)C3)ccc21", "note": "(stereo not drawn)", "inhibition": "38.3% (active)"}
{"smiles": "CO[C@H]([C@H](C)/C=C/N(C)C=O)[C@@H](C)C(=O)CC[C@H](C)[C@H](O)[C@H](C)[C@H]1OC(=O)/C=C/C(C)=C/[C@H](O)[C@H](OC)C[C@@H]2C=CC[C@@H](C[C@H](OC)[C@@]3(CO3)[C@@H](OC)C[C@@H](OC)[C@@H]1C)O2", "inhibition": "32.5% (active)"}
{"smiles": "Cc1cc2cc(CNC(=O)c3ccc(S(=O)(=O)N4CCOCC4)cc3)ccc2[nH]1", "inhibition": "15.2%"}
{"smiles": "Cc1cccc(NC(=O)c2nc(S(=O)(=O)Cc3ccccc3)ncc2Cl)c1", "inhibition": "39.3% (active)"}
{"smiles": "CCc1c(C)nc2cc(-c3cccs3)[nH]n2c1=O", "inhibition": "41.7% (active)"}
{"smiles": "O=C(/C=C/c1ccc([N+](=O)[O-])o1)NNC(=O)c1ccc(F)cc1", "inhibition": "64.6% (active)"}
{"smiles": "N#Cc1c(-c2cccs2)nc(SCC(=O)c2ccc(Br)cc2)[nH]c1=O", "inhibition": "74.2% (active)"}
{"smiles": "COC(=O)CSc1nc(C2CC2)nc2ccccc12", "inhibition": "35.9% (active)"}
{"smiles": "Cc1cccc(CS(=O)(=O)c2ncc(Cl)c(C(=O)Nc3ccc(F)cc3)n2)c1", "inhibition": "15.9%"}
{"smiles": "O=c1[nH]cccc1-c1nc2ccccc2n1Cc1ccc(Cl)cc1", "inhibition": "35.3% (active)"}
{"smiles": "CC1(C)Cc2ccccc2-c2[nH]c(=S)[nH]c(=O)c21", "inhibition": "81.8% (active)"}
{"smiles": "Cc1ccsc1C(=O)OCC(=O)Nc1cccc(F)c1", "inhibition": "8.25%"}
{"smiles": "N#Cc1ccc(OCC(=O)Nc2nc(-c3ccccn3)cs2)cc1", "inhibition": "18.7%"}
{"smiles": "O=C(Oc1ccccc1)Oc1ccc2c(c1)oc(=O)c1ccccc12", "inhibition": "40.9% (active)"}
{"smiles": "N#C/C=C1\\Sc2ccccc2C(=O)N1CC(=O)N1CCN(S(=O)(=O)c2ccccc2)CC1", "inhibition": "67.5% (active)"}
{"smiles": "O=C(CC(O)(C(F)(F)F)C(F)(F)F)Nc1ccc(Cl)c(Cl)c1", "inhibition": "58.3% (active)"}
{"smiles": "CC(=O)N1CCCc2cc(S(=O)(=O)N3CCCC(C(=O)NCc4ccc(Cl)cc4)C3)ccc21", "note": "(stereo not drawn)", "inhibition": "17.2%"}
{"smiles": "CCCOc1ccc(C2C(C(=O)c3ccc(C)o3)=C(O)C(=O)N2CCCn2ccnc2)cc1", "note": "(stereo not drawn)", "inhibition": "52.6% (active)"}
{"smiles": "CC(=O)c1sc2nc(SCC(=O)N3CCCCC3)[nH]c(=O)c2c1C", "inhibition": "28.8% (active)"}
{"smiles": "Cc1sc2ncnc(SCC(=O)Nc3ccc(CN4CCCC4)cc3)c2c1C", "inhibition": "53.1% (active)"}
{"smiles": "CCCCC(=O)NC(c1ccc(OC)c(OC)c1)c1ccc2cccnc2c1O", "note": "(stereo not drawn)", "inhibition": "26.9% (active)"}
{"smiles": "Cc1[nH]n(-c2ccccc2)c(=O)c1/C=N/NC(=O)c1ccoc1C", "inhibition": "60.1% (active)"}
{"smiles": "NC(=O)C1CCN(Cc2nc3c(Br)cc(Br)cc3c(=O)[nH]2)CC1", "inhibition": "41.7% (active)"}
{"smiles": "CCOC(=O)c1c(C)[nH]c(=S)c(C#N)c1-c1ccccc1", "inhibition": "43.5% (active)"}
{"smiles": "Cc1ccc(NC(=O)c2sc3nc(N)c(C#N)cc3c2N)cc1", "inhibition": "35.3% (active)"}
{"smiles": "Cc1cc2ccccc2n1CCNC(=O)COc1ccc2ccccc2c1", "inhibition": "48.4% (active)"}
{"smiles": "Cc1ccc(CSc2ccc(S(=O)(=O)N3CCCCC3)cn2)cc1", "inhibition": "6.8%"}
{"smiles": "CCOC(=O)c1c(-c2ccccc2)oc2cc(Br)c(O)cc12", "inhibition": "90.9% (active)"}
{"smiles": "Cc1ccnc(NC(=O)C2CCN(S(=O)(=O)c3c(C)c(C)cc(C)c3C)CC2)c1", "inhibition": "20.7%"}
{"smiles": "CCCc1nc(SCC(=O)Nc2ccc(S(=O)(=O)N(C)C)cc2)c2ccccc2n1", "inhibition": "90.7% (active)"}
{"smiles": "O=C(Nc1ccc(C2CC2(Cl)Cl)cc1)c1cccc([N+](=O)[O-])c1", "note": "(stereo not drawn)", "inhibition": "24.7% (active)"}
{"smiles": "CCC(C)(O)C(=O)OC1C(=O)OC2CC3C(C)=CC(=O)C(O)C3(C)C3C4(O)OCC23C1C(C)C4O", "note": "(stereo not drawn)", "inhibition": "98.8% (active)"}
{"smiles": "CCCCCCCCCCCCn1ccc(=N)cc1", "inhibition": "38.5% (active)"}
{"smiles": "COc1ccc(OC)c(NC(=O)c2cc(-c3cc(F)ccc3OCC3CCCO3)n[nH]2)c1", "note": "(stereo not drawn)", "inhibition": "10.2%"}
{"smiles": "O=C(Nc1cccn(Cc2ccccc2Cl)c1=O)NC1CCCCC1", "inhibition": "15.9%"}
{"smiles": "CN1/C(=C\\C(=O)c2oc3ccccc3c2N)C(C)(C)c2ccccc21", "inhibition": "49.3% (active)"}
{"smiles": "COC(=O)Cc1[nH]n(-c2nc3ccccc3s2)c(=O)c1C(C)=Nc1ccc(OC)cc1", "inhibition": "5.13%"}
{"smiles": "O=C(c1ccc(F)cc1)c1cn(Cc2ccc(F)cc2)c2cc3c(cc2c1=O)OCCO3", "inhibition": "90.5% (active)"}
{"smiles": "O=C(COC(=O)c1ccccc1SCC(=O)NC1CCCCC1)NC1CCCCC1", "inhibition": "24.6% (active)"}
{"smiles": "COc1cccc2sc3cc(NCC[C@@H]4CCCN4C)ccc3c(=O)c12", "inhibition": "46% (active)"}
{"smiles": "CCCCCCCCn1c2c(c(=N)c3c1CCC3)CCCC2", "inhibition": "44.9% (active)"}
{"smiles": "O=C(Cc1ccccc1)Nc1cccc(NC(=O)c2ccccc2)c1", "inhibition": "11.2%"}
{"smiles": "COc1ccc(NC(=O)COC(=O)CNC(=O)C2CCCCC2)cc1", "inhibition": "3.04%"}
{"smiles": "CC(=O)c1nc(N2C(=O)C3CC=C(C)CC3C2=O)sc1C", "note": "(stereo not drawn)", "inhibition": "18%"}
{"smiles": "CN(C)CCNC(=O)c1ccc(Cl)c2cc3ccccc3nc12", "inhibition": "45.2% (active)"}
{"smiles": "COc1ccc2c(Cl)c(-c3nnco3)sc2c1", "inhibition": "37.6% (active)"}
{"smiles": "COc1ccc(S(=O)(=O)N2CCOCC2)cc1NC(=O)CSc1ncnc2ccccc12", "inhibition": "92.1% (active)"}
{"smiles": "CC(=O)Nc1cccc(OCC(=O)/C=C2\\N(C)c3ccccc3C2(C)C)c1", "inhibition": "20.8%"}
{"smiles": "Cc1ccc(Oc2cnn(-c3ccccc3)c(=O)c2Br)cc1", "inhibition": "51.9% (active)"}
{"smiles": "CCCCNc1c(-c2cccc(Sc3ccc(OC)cc3)c2)nc2ccccn12", "inhibition": "17%"}
{"smiles": "CCc1nc(SCC(=O)NNC(=O)c2ccc(C)cc2)c2ccccc2n1", "inhibition": "118% (active)"}
{"smiles": "FC(F)(F)c1cccc(NC(=S)OC2CCC23CCC(c2ccccc2)CC3)c1", "note": "(stereo not drawn)", "inhibition": "15.7%"}
{"smiles": "Cc1nc(/N=C(\\N)NC(=O)NC2CCCCC2)nc2ccccc12", "inhibition": "29.3% (active)"}
{"smiles": "O=C1CCCC2=C1C(c1cccs1)n1nc(SCc3ccccc3)nc1N2", "note": "(stereo not drawn)", "inhibition": "20%"}
{"smiles": "Cn1c(=S)sc2ccc3ccccc3c21", "inhibition": "75.4% (active)"}
{"smiles": "O=C(NC(Nc1nc2ccc([N+](=O)[O-])cc2s1)(C(F)(F)F)C(F)(F)F)c1ccccc1", "inhibition": "65.9% (active)"}
{"smiles": "Fc1ccc2[nH]c3c(N4CCSCC4)ncnc3c2c1", "inhibition": "35.3% (active)"}
{"smiles": "COc1ccc(C(=O)Nc2nc(-c3ccc(S(=O)(=O)N4CCOCC4)cc3)cs2)cc1", "inhibition": "27.4% (active)"}
{"smiles": "O=C(Nc1ccc(N2CCN(C(=O)c3ccccc3)CC2)c(Cl)c1)c1cccnc1", "inhibition": "12.3%"}
